Screens as filed in PubChem.
HPGD inh = inhibitors of human 15-hydroxyprostaglandin dehydrogenase (HPGD); Potency, µM, most hits filed as inhibitors; 4.3% of 150,000 active; purified HPGD, NADH fluorescence kinetic, PGE2 substrate; P15428
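NADH formation kinetics: reaction with 30 uM PGE2 and 1 mM NAD+ (final), 20 nM enzyme, Tris-HCl pH 8 with Tween 20, after 15 min compound preincubation at room temperature. Fluorescence change, last versus first of five reads.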
PNC inhibitor = perinucleolar compartment assembly inhibition; PC3M PTB-GFP, PNC prevalence imaging, 16 h; stronger effect = lower value; 3.1% of 140,000 active; activity change (PNC), negative = inhibition, % at 10 µM; AID 2417;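 active = readout at or below -70, meaning at least 70% loss of cells showing the perinucleolar compartment, a nuclear body marking cancer cells; inconclusive = readout between -30 and a set limit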
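Read-out is percentage of cells bearing a perinucleolar compartment, from automated 20x imaging of fixed, Hoechst-stained PC3M PTB-GFP cells. Cells were seeded 4 h, then exposed 16 h to compound (23 nl of library stock) in duplicate plates.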
ALDH1A1 block = blocks purified human ALDH1A1 activity; Purified ALDH1A1, NADH fluorescence, propionaldehyde substrate; Potency, µM (top dose mostly 75.3 µM), usual class: inhibitors; P00352; 7.3% of 220,000 active
Target sequence (P00352 whole entry, looked up): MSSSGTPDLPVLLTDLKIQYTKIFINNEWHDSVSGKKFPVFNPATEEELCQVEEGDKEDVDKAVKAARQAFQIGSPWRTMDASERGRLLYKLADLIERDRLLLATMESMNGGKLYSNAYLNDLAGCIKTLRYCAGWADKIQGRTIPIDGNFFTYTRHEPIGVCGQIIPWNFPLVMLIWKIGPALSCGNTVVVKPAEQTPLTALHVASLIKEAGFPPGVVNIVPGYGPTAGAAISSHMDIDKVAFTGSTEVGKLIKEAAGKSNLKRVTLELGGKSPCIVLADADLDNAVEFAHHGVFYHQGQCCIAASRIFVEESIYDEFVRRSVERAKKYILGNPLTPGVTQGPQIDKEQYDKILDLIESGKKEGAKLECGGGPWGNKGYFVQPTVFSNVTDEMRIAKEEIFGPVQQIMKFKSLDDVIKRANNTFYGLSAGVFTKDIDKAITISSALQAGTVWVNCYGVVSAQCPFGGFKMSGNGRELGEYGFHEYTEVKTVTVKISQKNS
Of the large screens only hits and unclear results are named; the others gave an inactive call. An excerpt weighted towards active compounds, which were near 11% of everything screened. Unless noted, calls come from the whole dose curve; as a rule, active = well fitted inhibition curve with a large enough effect (not every such curve was filed as active); inconclusive = small, poorly fitted or top-dose-only effect, or another doubt; inactive = no such curve, though single readings can be large or run the other way.

Cc1nnc(SCC(=O)N(C)C2CCS(=O)(=O)C2)n1Cc1ccccc1 (stereo not drawn)	none (no result: HPGD inh, PNC inhibitor)
Cc1ccc(C2C(C#N)=C(N)N(c3cccnc3)C3=C2C(=O)CCC3)c(C)c1 (stereo not drawn)	none (no result: HPGD inh, PNC inhibitor)
N=C(N)SCCc1ccc(CCSC(=N)N)cc1	none (no result: PNC inhibitor)
Cc1ccc(N(C(=O)CCl)C(C(=O)NC2CCCCC2)c2cccnc2)cc1C (stereo not drawn)	PNC inhibitor inconclusive
CC(=O)Nc1ccc(S(=O)(=O)Nc2nc3ccc([N+](=O)[O-])cc3s2)cc1	ALDH1A1 block 14.1µM (no result: HPGD inh, PNC inhibitor)
COc1ccc(/C=N/NC(=O)c2cccc(NC(=O)c3ccccc3Cl)c2)cc1OC	ALDH1A1 block 4µM (no result: HPGD inh, PNC inhibitor)
Cc1cccc(OCCNC(=O)c2cncc(Br)c2)c1	ALDH1A1 block inconclusive
O=C(CSc1nnc(Nc2ccccc2F)s1)Nc1cccc(S(=O)(=O)N2CCCCC2)c1	ALDH1A1 block 22.4µM
N#CC1=C(N)NC(SCC(=O)c2ccc(Cl)cc2)=C(C#N)C12CCCC2	HPGD inh inconclusive, ALDH1A1 block 28µM
NCC1CCCCC1CC(=O)O (stereo not drawn)	none (no result: PNC inhibitor)
COc1ccc(CNC(=O)CS(=O)CC(=O)O)cc1OC (stereo not drawn)	none (no result: HPGD inh, PNC inhibitor)
CC(C)CSc1n[nH]c(=S)s1	ALDH1A1 block 0.63µM (no result: HPGD inh, PNC inhibitor)
CC(=O)OCCSc1c(-c2ccccc2)c2cc(Cl)ccc2[nH]c1=O	PNC inhibitor inconclusive, ALDH1A1 block 14µM (no result: HPGD inh)
CN1CCN(C(=O)/C=C/c2ccc3c(c2)OCO3)CC1	HPGD inh inconclusive
CSc1nc(N)nc(SCC(=O)C23CC4CC(CC(C4)C2)C3)c1C#N	ALDH1A1 block 25µM
Cc1ccc(NC(=O)COc2cccnc2[N+](=O)[O-])cc1S(=O)(=O)N1CCCCC1	ALDH1A1 block inconclusive
CCOc1ccc(NC(=O)CN2CCN(CC(=O)Nc3ccc(Cl)c(C(F)(F)F)c3)CC2)cc1	PNC inhibitor inconclusive, ALDH1A1 block 13µM
Cc1ccsc1C(=O)NNC(=O)C1CCCCC1C(=O)O (stereo not drawn)	PNC inhibitor inconclusive, ALDH1A1 block 22.4µM
Cc1cc(C)nc(SCc2nnc(SCC(=O)Nc3ccc(Cl)c(C(F)(F)F)c3)o2)n1	none
CCOC(=O)c1c(NC(=S)NCC2CCCO2)sc(C)c1C (stereo not drawn)	ALDH1A1 block 17.8µM (no result: HPGD inh, PNC inhibitor)
CCc1ccc(NC(=O)COC(=O)c2ccc(Cl)c(S(=O)(=O)N3CCCCCC3)c2)cc1	none
CN(CCNC(=O)c1cn(C)c2ccc(S(=O)(=O)N3CCCC3)cc2c1=O)CCc1ccccc1	PNC inhibitor inconclusive, ALDH1A1 block 32µM
CC(=O)Nc1ccc(/C=N/NC(=S)NC(C)C)cc1	none (no result: HPGD inh, PNC inhibitor)
O=C(NCc1ccc2c(c1)OCO2)c1cccc(F)c1	HPGD inh 16µM
CCN(CC(=O)NCCc1ccccc1)S(=O)(=O)c1ccc(Br)cc1	PNC inhibitor inconclusive
CCC1=NN(C(=O)C(=O)Nc2ccc(OC)cc2)C(O)(C(F)(F)F)C1 (stereo not drawn)	ALDH1A1 block inconclusive
Cc1cc(/C=C(/C#N)c2nc3ccccc3[nH]2)c(C)n1-c1cccc([N+](=O)[O-])c1	ALDH1A1 block inconclusive
CN(Cc1ccccc1)S(=O)(=O)c1ccc(N2CCOCC2)nc1	none (no result: HPGD inh, PNC inhibitor)
COc1ccc(/C=N/NC(=O)C(Cc2c[nH]c3ccccc23)NC(=O)OCC(C)C)cc1[N+](=O)[O-] (stereo not drawn)	PNC inhibitor inconclusive, ALDH1A1 block 12.6µM
COc1ccc(CN(C(=O)c2ccco2)c2ccc(C)cc2)cc1OC	PNC inhibitor inconclusive, ALDH1A1 block 7.94µM
COc1ccccc1-c1nnc(SCC(=O)NC2CCS(=O)(=O)C2)n1CCc1ccccc1 (stereo not drawn)	none
COC(=O)Cn1c(C(=O)N(C)C)cc2c1C[C@H]1CN(C(=O)c3ccccc3)[C@@](Cc3ccc(OC)cc3)(C(=O)OC)[C@@H]21	none (no result: PNC inhibitor)
O=C1CC(N2CCN(c3cccc(C(F)(F)F)c3)CC2)C(=O)N1c1ccccc1F (stereo not drawn)	ALDH1A1 block 20µM
CCOc1ccc(NC(=O)c2cc(F)c(F)cc2Cl)cc1OCC	none (no result: HPGD inh, PNC inhibitor)
Cc1nn(Cc2ccccc2)c(Cl)c1C(=O)OC(C)C#N (stereo not drawn)	ALDH1A1 block 22µM (no result: HPGD inh, PNC inhibitor)
O=C(CSc1ncnc2c1cnn2CCO)Nc1cccc(C(F)(F)F)c1	none
CCCn1c(C)nc2c(NCCN(C(C)C)C(C)C)nc(C)nc21	none (no result: PNC inhibitor)
COc1ccc(C)cc1NC(=O)C(=O)NCc1ccncc1	PNC inhibitor inconclusive, ALDH1A1 block 18µM (no result: HPGD inh)
Cc1ccccc1NC(=O)c1cc(N)ccc1N1CCCCC1	PNC inhibitor inconclusive, ALDH1A1 block 10µM
CN(C)c1nnnn1-c1ccc(Oc2ncc(C(F)(F)F)cc2Cl)cc1	none (no result: HPGD inh, PNC inhibitor)
Cc1cc(C(F)F)n2ncc(C(=O)N3CCC(C(N)=O)CC3)c2n1	none
CC(=O)OCC1(C)CN(c2ccccc2)N(C(=O)c2ccc(F)cc2)C1=O (stereo not drawn)	none (no result: HPGD inh, PNC inhibitor)
CCCCC1=NN(C(=O)c2cccnc2)C(O)(C(F)(F)F)C1 (stereo not drawn)	none (no result: HPGD inh, PNC inhibitor)
CCn1nnnc1-c1ccc(OC)c(S(=O)(=O)N2CCCCC2)c1	ALDH1A1 block inconclusive
Cc1ccc(NC(=O)c2snc3ccc(Cl)cc23)cc1C	PNC inhibitor inconclusive
Cc1[nH][nH]c(=O)c1[C@@H](c1ccccc1[N+](=O)[O-])C(C#N)C#N	ALDH1A1 block 25µM (no result: HPGD inh, PNC inhibitor)
CC(=O)NC1(NC(C)=O)CCN(C)CC1	none (no result: HPGD inh, PNC inhibitor)
O=[N+]([O-])c1ccc(Cl)cc1N1CCCCC1	ALDH1A1 block 18µM (no result: HPGD inh, PNC inhibitor)
CCCNC(=O)OC[C@@H]1O[C@H](CCO/N=C(\C)CCC(=O)OC[C@@H]2O[C@H](C#Cc3ccccc3)C=C[C@@H]2Oc2ccc(C)cc2)C=C[C@@H]1Oc1ccc(OC)cc1	none (no result: HPGD inh, PNC inhibitor)
Cc1ccc(S(=O)(=O)NNC(=O)c2ccccc2O)cc1	HPGD inh inconclusive
O=C1C(=O)c2c(C(=O)c3ccccc3)coc2-c2ccccc21	HPGD inh 22µM, ALDH1A1 block inconclusive
NCc1ccc(C(=O)O)cc1	none (no result: PNC inhibitor)
COc1ccc(NC(=O)/C(C#N)=C/c2cc(C)n(-c3ccc(N4CCOCC4)c([N+](=O)[O-])c3)c2C)cc1	none
COc1ccccc1-c1cc(-c2ccccc2)nc(SC(C(N)=O)c2ccccc2)c1C#N (stereo not drawn)	HPGD inh inconclusive, ALDH1A1 block inconclusive
CN(C)C(=O)c1ccc(-c2cncnc2N2CCNCC2)cc1	none (no result: HPGD inh, PNC inhibitor)
[NH-]c1ncnc2c1N=C[N+]2=CC=CCO	none (no result: HPGD inh, PNC inhibitor)
Cc1ccc(S(=O)(=O)N=Nc2c(O)[nH]c3ccccc23)cc1C	ALDH1A1 block inconclusive
CCCN1CCC(NC(=S)Nc2ccc(S(N)(=O)=O)cc2)CC1	none (no result: HPGD inh, PNC inhibitor)
CCN(CC)S(=O)(=O)c1ccc2nc(CCl)[nH]c2c1	ALDH1A1 block 20µM (no result: HPGD inh, PNC inhibitor)
COc1cccc(/C=C/C(=O)OCC(=O)Nc2ccc(S(=O)(=O)N3CCCC3)cc2)c1	HPGD inh inconclusive, ALDH1A1 block 7.1µM
O=C1C=C(Nc2ccc(Cl)cc2)CC(c2ccccc2)C1 (stereo not drawn)	none
COC(=O)CCc1sc(NC2CCCCC2)nc1-c1ccc(OC)cc1	HPGD inh 22.4µM, ALDH1A1 block inconclusive
CC1CCC(C(C)C)C(OCC(O)CN2CCOCC2)C1 (stereo not drawn)	PNC inhibitor -110
NCCC[C@@H](CC(=O)N[C@@H]1CCCC[C@H]1C(=O)N[C@H](CC(=O)N[C@@H](CCC(=O)O)CC(=O)O)Cc1c[nH]c2ccccc12)NC(=O)C[C@H](CO)NC(=O)[C@@H]1CNCC[C@H]1N	ALDH1A1 block inconclusive (no result: PNC inhibitor)
COC(=O)N/N=C/c1c[nH]c2ccccc12	none
CC(=O)c1ccc(NC(=S)NCCCN2CCOCC2)cc1	none (no result: HPGD inh, PNC inhibitor)
CCC(C)NC(=O)Cn1cc(S(=O)(=O)N2CCN(c3ccccc3F)CC2)c2ccccc2c1=O (stereo not drawn)	none (no result: HPGD inh, PNC inhibitor)
